Source: PubChem BioAssay
Shown are actives, neighbours in structure and some others; about 2.3% of the full set was active somewhere.
S2 tox = reduces viability in counter-screen for ATXN expression inhibitors | 400,000 tested, 0.49% active | S2 cells (HEK-293 line with an ATXN2-luciferase reporter) viability, CellTiter-Fluor protease fluorescence, 24 h | Potency, µM (doses to about 56.7 µM), most hits filed as cytotoxic; also: nearly all actives have a fitted effect of over 40% in size
TGFb SMAD3 inh = inhibitors of TGF-b signaling. HepG2 CAGA-GFP TGF-b/SMAD3 reporter, GFP fluorescence, 18 h; TGF-beta stimulated, 500 pg/mL final. Potency, µM (highest dose often 46.1 µM), hits mostly inhibitors. 410,000 tested, 1.2% active. AID 588855; also: nearly all actives have a fitted effect of over 65% in size
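Per well, imaged GFP fluorescence of HEPG2 CAGA-GFP cells gives the signal; cells get compound, then TGF-beta (500 pg/mL final), 18 h at 37 degrees C; %Activity versus -TGF-beta and +DMSO controls.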
ATXN2 expr inh = reduces ATXN2 reporter expression in HEK-293 cells. 360,000 tested, 0.72% active. AID 1745845. HEK-293 ATXN2-luciferase reporter, luminescence, 24 h. Potency, µM (doses to about 57 µM), most hits filed as inhibitors; also: nearly all actives have a fitted effect of over 55% in size
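ATXN2-luciferase reporter cells (luciferase flanked by upstream and downstream ATXN2 gene portions) were treated 24 h at 37 °C with compounds at up to 57 uM. SteadyGlo luminescence gave expression; GF-AFC fluorescence gave viability.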
HepG2 tox-1 = counter-screen for TGF-b inhibitors: cytotoxicity in HepG2 cells. HepG2 CAGA-GFP viability, ATP luminescence, 18 h. Potency, µM (titrated, usually from 46.1 µM), actives largely listed as cytotoxic. 410,000 tested, 0.76% active
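CellTiter-Glo luminescence gave cytotoxicity after 18 hours at 37 degrees C. The cells were HepG2 CAGA-GFP in 1% FBS DMEM, stimulated with 500 pg/mL TGF-beta after compound addition. %Activity was normalised to no-cell wells (complete cell-killing) and DMSO (no toxicity), and curves were fitted and classified.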
TGFb CAGA inh = confirmation of TGF-b signaling inhibitors in HepG2 reporter cells. shares compounds with TGFb SMAD3 inh. Potency, µM (titrated, usually from 46.1 µM), usual class: inhibitors. 1,600 tested, 63% active. HepG2 CAGA-GFP TGF-b reporter, GFP fluorescence, 18 h; cells stimulated with TGF-beta, 500 pg/mL; also: nearly all actives have a fitted effect of over 65% in size
HepG2 tox-2 = toxic to HepG2 cells in TGF-b counterscreen | AID 720535 | shares compounds with TGFb SMAD3 inh | HepG2 CAGA-GFP viability, ATP luminescence, 18 h; cells stimulated with TGF-beta, 500 pg/mL | Potency, µM (highest dose often 46.1 µM), actives largely listed as inhibitors | 1,600 tested, 27% active; also: nearly all actives have a fitted effect of over 70% in size
TGFb CCL64 inh = TGF-b inhibition, CCL64 orthogonal assay | shares compounds with TGFb SMAD3 inh | CCL64 CAGA-GFP reporter, TGF-b stimulated, GFP fluorescence, 18 h | Potency, µM (series often up to 46.1 µM), actives largely listed as inhibitors | 1,600 tested, 41% active | AID 720536; also: nearly all actives have a fitted effect of over 65% in size
COP TGFb inh = blocks TGF-b signaling in HepG2 COP reporter. shares compounds with TGFb SMAD3 inh. HepG2 COP-GFP TGF-b reporter, GFP fluorescence, 18 h; cells stimulated by added recombinant TGF-beta. Potency, µM (highest dose often 46.1 µM), hits mostly inhibitors. 1,600 tested, 3% active; also: nearly all actives have a fitted effect of over 70% in size
Hits are given with their value; . = inactive; ? = inconclusive; / = not tested or not shown; [ ] = dose if it differs, or a comment. Calls follow the shape of the dose curve; as a rule, active = well fitted curve in the direction sought with a large enough effect; inconclusive = small, poorly fitted or top-dose-only effect, or another doubt; inactive = no such curve, though single readings can be large; an effect the other way counts as inactive or inconclusive.

SMILES	S2 tox	TGFb SMAD3 inh	ATXN2 expr inh	HepG2 tox-1	TGFb CAGA inh	HepG2 tox-2	TGFb CCL64 inh	COP TGFb inh
Cc1ccc(C(=O)Nc2nc(C)c(C(=O)Nc3ccc4c(c3)CCC4)s2)cc1	?	11.2µM	.	.	14.6µM	?	8.2µM	.
COc1ccc(N2CCc3c(C)nc4c(OC)cccc4c32)cc1	?	11.2µM	.[11.3 µM]	.	14.6µM	?	25.9µM	.
O=C(O)c1ccc(Nc2cc(Cl)c3nonc3c2[N+](=O)[O-])cc1	?	.	.	.	/	/	/	/
S=C(NCc1ccco1)Nc1ccc(Oc2ccc(Cl)cc2)cc1	.	16µM	.	.	?	?	?	.
C(=Nc1ccc(/C=C/c2ccnc3ccccc23)cc1)c1ccc2c(c1)OCO2	/	.	/	.	/	/	/	/
CCCCOc1ccc(N=Cc2cccs2)cc1	.	.	.	.	/	/	/	/
Cc1ccc(NC(=O)c2cc(C(=O)c3cc(Cl)ccc3O)cn(-c3ccc(C)cc3)c2=O)cc1	.	7.94µM	.	.	?	?	?	.
CCn1c(/C=C/c2ccccc2)nc2ccccc21	.	.	.	.	/	/	/	/
Oc1ccccc1-c1cc(-c2cccc(F)c2)n[nH]1	.	.	.	.	/	/	/	/
CC(C)(C)n1ncc2c(=O)n(Cc3ccc(F)cc3Cl)cnc21	/	.	/	.	/	/	/	/
O=C1C(Cl)=C(Nc2ccccc2)C(=O)c2ccccc21	28.2µM	4.47µM	?	6.31µM	3.26µM	6.51µM	?	.
CCN(CC)S(=O)(=O)c1cccc(NC(=O)c2ccc(-n3nc(C)cc3C)cc2)c1	?	7.94µM	?	.	?	.	.	.
COc1ccc(/C=N/Nc2nnc(C)n2N)cc1OC	.	.	.	.	/	/	/	/
Cc1ccc(C(=O)OCn2ncc(Cl)c(Cl)c2=O)cc1	/	?	?	.	/	/	/	/
Cc1ccc(C(NC(=O)C2CCCCC2)c2c(O)ccc3ccccc23)cc1 (stereo not drawn)	?	4.47µM	.	.	7.31µM	?	23.1µM	.
O=C(CNC(=O)C1CCCCC1)OCC(=O)c1ccc(-c2ccccc2)cc1	/	.	/	.	/	/	/	/
Cc1cc(C)nc(-n2nc(C)cc2NC(=O)CN2CCC(C)CC2)n1	.	16µM	.	.	?	.	.	.
Cc1ccc(C(=O)c2cc(O)c(O)c([N+](=O)[O-])c2)cc1	.	/	.	/	/	/	/	/
Cc1ncc2c(c1CNS(=O)(=O)N(C)C)CCN(C(=O)c1ccc(-c3ccc(F)cc3)cc1)C2	.	/	/	/	/	/	/	/
Clc1ccc(-n2nnnc2Sc2ncnc3sccc23)cc1	/	10µM	?	.	4.6µM	16µM	2.9µM	?
CC(=O)Nc1ccc(SC[C@H](Cc2ccccc2)N2CC[C@@H](C(C)(C)C)CCC2=O)cc1	32µM	10µM	?	.	26µM	?	?	.
CCOC(=O)c1nnn(-c2ccccc2)c1C	.	.	.	.	/	/	/	/
COc1ccccc1CCc1nc2ccccc2n1C1CCN(C(=O)c2cn3ccsc3n2)CC1	.	/	/	/	/	/	/	/
COc1cccc(C2(CC(=O)N3CCN(c4nonc4C)CC3)CC(=O)N(C3CCCC3)C2=O)c1 (stereo not drawn)	.	/	/	/	/	/	/	/
Cc1ccc(-c2nc(N3CCN(S(=O)(=O)c4ccc(F)cc4)CC3)c3ccc(Cl)cc3n2)cc1	/	.	/	.	/	/	/	/
SMILES	S2 tox	TGFb SMAD3 inh	ATXN2 expr inh	HepG2 tox-1	TGFb CAGA inh	HepG2 tox-2	TGFb CCL64 inh	COP TGFb inh
COc1ccc(-c2csc(Nc3ccc(Oc4ccccc4)cc3)n2)cc1	?	11.2µM	?	.	7.31µM	.	.	.
N#Cc1nc(N)nc(N2CCCCC2)n1	/	?	/	.	/	/	/	/
Cc1cnc(-n2ncc(C(=O)NCCc3cccnc3)c2C)nc1-c1cccs1	.	/	/	/	/	/	/	/
COc1ccc(CNC(=O)C[C@H]2C[C@H](C(=O)N(C(C)C)C(C)C)[C@@]3(C)c4[nH]c5ccc(Cl)cc5c4CCN3C2=O)cc1OC	?	14µM	?	.	8.2µM	?	?	.
Cc1ccc2nc(-c3ccccc3C)c(CN(CC3CCCO3)C(=O)c3cccs3)cc2c1 (stereo not drawn)	.	/	/	/	/	/	/	/
Cc1cccc(NC(=O)Nc2ccc(C#N)cc2)n1	.	2.5µM	.	.	6.5µM	8.2µM	4.1µM	.
CN(C)CCNc1nc2sc3c(c2c(=O)n1-c1ccc(F)cc1)CCCCC3	.	?	.	.	/	/	/	/
Cc1ccc(C(=O)Oc2cccnc2)cc1[N+](=O)[O-]	.	.	/	.	/	/	/	/
COc1ccccc1CNC(=O)C(Cc1c[nH]c2ccccc12)NC(=O)OCc1ccccc1 (stereo not drawn)	?	11.2µM	.	.	?	?	?	.
CN(Cc1ccccc1)S(=O)(=O)c1ccc(NC(=S)NC(=O)C2CCCCC2)cc1	.	13µM	.	.	33µM	?	.	.
CC(C)(C)n1ncc2c(=O)n(Cc3ccc(Cl)cc3C(F)(F)F)cnc21	/	.	/	.	/	/	/	/
Cc1cc(C)cc(C(=O)N2CC(=O)Nc3ccccc32)c1	?	10µM	.	.	7.31µM	.	8.2µM	.
COC(=O)N/N=C/c1cc(N=Nc2ccccc2Cl)ccc1O	?	.	.	.	/	/	/	/
COc1cc2c3nnc(-c4ccc(F)cc4)c-3cn(Cc3ccc(F)cc3)c2cc1OC	.	.	?	.	/	/	/	/
C(=C\c1ccco1)/c1nc2ccccc2[nH]1	.	.	/	.	/	/	/	/
COc1ccc(-c2nn3c(-c4cc(-c5ccccc5)n[nH]4)nnc3s2)cc1OC	/	.	/	.	/	/	/	/
O=[N+]([O-])c1cccc(CN2C(COCc3ccccc3)CCC=CS2(=O)=O)c1 (stereo not drawn)	/	.	/	.	/	/	/	/
Cc1ccc(NC(=O)CN2CC(C)SC2=NC2CCCCC2)cc1 (stereo not drawn)	?	?	.	.	?	.	.	.
Cc1ccc(NC(=S)NCCc2c[nH]c3ccccc23)c(C)c1	/	10µM	/	.	.	.	?	.
CCCCNC(=O)[C@@H]1CC=C[C@@H]2CCN(CCCC)C(=O)[C@@H]21	/	.	/	.	/	/	/	/
OC1(c2ccc(Cl)cc2)CCN(Cc2cn[nH]c2-c2ccccc2)CC1	.	?	.	.	/	/	/	/
COc1cccc(Nc2nc(NCC3CCCO3)c3ccccc3n2)c1 (stereo not drawn)	?	6.3µM	?	10µM	?	?	21µM	.
Nc1ccc2c(c1)C=C/C2=C\c1ccccc1	/	.	/	.	/	/	/	/
